Records with an inconclusive call do not appear. Calls of active or inactive are those of the source. Calls follow the shape of the dose curve; as a rule, active = well fitted cell-killing curve with a large enough effect; inconclusive = small, poorly fitted or top-dose-only effect, or effect the other way; inactive = flat fitted curve, though single readings scatter. Where a SMILES comes first, the peptide text is derived from it. Bridges are numbered along the chain shown (N, C = ends). [ ]: non-standard residue; d: D form. The star is where a group is joined. X1 = CCC(C)C(N)C1=NC(C(=O)*)CS1; dOrn = NCCC[C@@H](N)C(=O)O
How the values were obtained:
Test in all cases: Primary qHTS to identify gynecologic anti-cancer compounds using libraries of approved drugs and bioactive compounds (AID 1345084); also: nearly all actives have a fitted effect of over 55% in size
[1] = system: Hek293T; conditions: Gynecologic cancer cell panel viability, ATPlite luminescence, 48 h, control line for the selectivity index; series mostly up to 57.5 µM
Outline: (§1)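 In this quantitative HTS, cell killing is estimated from loss of ATP-dependent luciferase light. Cells see five compound concentrations over a 48 h exposure.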

[2] = system: JEG-3; conditions: Gynecologic cancer cell panel viability, ATPlite luminescence, 48 h; series mostly up to 57.5 µM
Outline: as §1

[3] = system: OV90; conditions: Gynecologic cancer cell panel viability, ATPlite luminescence, 48 h; series mostly up to 57.5 µM
Outline: as §1

[4] = system: PA-1; conditions: Gynecologic cancer cell panel viability, ATPlite luminescence, 48 h; series mostly up to 57.5 µM
Outline: as §1

[5] = system: SKOV3; conditions: Gynecologic cancer cell panel viability, ATPlite luminescence, 48 h; series mostly up to 57.5 µM
Outline: as §1

[6] = system: Tov-21-G; conditions: Gynecologic cancer cell panel viability, ATPlite luminescence, 48 h; series mostly up to 57.5 µM
Outline: as §1

[7] = system: Tov112D; conditions: Gynecologic cancer cell panel viability, ATPlite luminescence, 48 h; series mostly up to 57.5 µM
Outline: as §1
% is scaled to controls: 0 for no effect and ±100 for the full control effect.

C[C@@H]1O[C@@H](O[C@H]2[C@H](O[C@H]3[C@H](O[C@H]4CC[C@@]5(C=O)C(CC[C@]6(C)C5CC=C5C7CC(C)(C)C[C@@H](O)[C@]7(C)CC[C@]56C)C4(C)C)O[C@H](C(=O)O)[C@@H](O)[C@@H]3O)OC[C@@H](O)[C@@H]2O)[C@H](O)[C@H](O)[C@H]1O (stereo partly drawn)
inactive: activity change, negative = cytotoxicity [1] -7.04% [at 11.6 µM] | activity change, negative = cytotoxicity [2] 9.31% [at 11.6 µM] | activity change, negative = cytotoxicity [3] 6.53% [at 11.6 µM] | activity change, negative = cytotoxicity [4] 13.9% [at 11.6 µM] | activity change, negative = cytotoxicity [5] 13.5% [at 11.6 µM] | activity change, negative = cytotoxicity [6] 8.97% [at 11.6 µM] | activity change, negative = cytotoxicity [7] 15.2% [at 11.6 µM]

Cc1c(CN(C)C(=O)/C=C/c2cnc3c(c2)CCC(=O)N3)oc2ccccc12
inactive: Potency [1] | Potency [2] | Potency [3] | Potency [4] | Potency [5] | Potency [6] | Potency [7]

CC1(C)CCC(C)(C)c2cc([C@@H](O)C(=O)Nc3ccc(C(=O)O)cc3F)ccc21
inactive: Potency [1] | Potency [2] | Potency [3] | Potency [4] | Potency [5] | Potency [6] | Potency [7]

CC[C@H](C)/C=C(C)/C=C/C(=O)Cc1cc(O)c(C)c(O)c1C=O
inactive: Potency [1] | Potency [2] | Potency [3] | Potency [4] | Potency [5] | Potency [6] | Potency [7]

O=C(c1ccc(C#Cc2cccc(F)c2)cn1)N1CC2CC2C1 (stereo not drawn)
inactive: Potency [1] | Potency [2] | Potency [3] | Potency [4] | Potency [5] | Potency [6] | Potency [7]

CC[C@H]1OC(=O)[C@H](C)[C@@H](O[C@H]2C[C@@](C)(OC)[C@@H](O)[C@H](C)O2)[C@H](C)[C@@H](O[C@@H]2O[C@H](C)C[C@H](N(C)C)[C@H]2O)[C@@](C)(O)C[C@@H](C)[C@@H]2N[C@@H](COCCOC)OC([C@H]2C)[C@]1(C)O
inactive: Potency [1] | Potency [2] | Potency [3] | Potency [4] | Potency [5] | Potency [6] | Potency [7]

O=C(O)CCc1cc2ccoc2cc1O[C@@H]1O[C@H](CO[C@@H]2OC[C@](O)(CO)[C@H]2O)[C@@H](O)[C@H](O)[C@H]1O
inactive: Potency [1] | Potency [2] | Potency [3] | Potency [4] | Potency [5] | Potency [6] | Potency [7]

CCC(C)C(N)C1=NC(C(=O)N[C@@H](CC(C)C)C(=O)N[C@H](CCC(=O)O)C(=O)N[C@H](C(=O)N[C@H]2CCCCNC(=O)[C@H](CC(N)=O)NC(=O)[C@@H](CC(=O)O)NC(=O)[C@H](Cc3cnc[nH]3)NC(=O)[C@@H](Cc3ccccc3)NC(=O)[C@H]([C@@H](C)CC)NC(=O)[C@@H](CCCN)NC2=O)[C@@H](C)CC)CS1 (stereo partly drawn) (X1-L[dE]IK[dOrn]I[dF]H[dD]N; lactam 4-C)
inactive: Potency [1] | Potency [2] | Potency [3] | Potency [4] | Potency [5] | Potency [6] | Potency [7]

O=C1NCc2nc3ccccc3c(=O)n2C1Cc1c[nH]c2ccccc12 (stereo not drawn)
inactive: Potency [1] | Potency [2] | Potency [3] | Potency [4] | Potency [5] | Potency [6] | Potency [7]

CC1=CC(=O)C[C@H]2[C@@H]1CC[C@@H](C)[C@]21CO[C@H](c2ccoc2)C1=O
inactive: Potency [1] | Potency [2] | Potency [3] | Potency [4] | Potency [5] | Potency [6] | Potency [7]

C=C(C)C(C)C1OC23CC4(CO2)C(CCC2C5(C)CCC(OC6OCC(O)C(OC7OC(CO)C(O)C(OC8OCC(O)C(O)C8O)C7O)C6OC6OC(CO)C(O)C6O)C(C)(C)C5CCC24C)C3C(C)(O)C1OC(C)=O (stereo not drawn)
inactive: activity change, negative = cytotoxicity [1] 12% [at 11.6 µM] | activity change, negative = cytotoxicity [2] -1.98% [at 11.6 µM] | activity change, negative = cytotoxicity [3] -0.379% [at 11.6 µM] | activity change, negative = cytotoxicity [4] -1.12% [at 11.6 µM] | activity change, negative = cytotoxicity [5] 3.59% [at 11.6 µM] | activity change, negative = cytotoxicity [6] 1.52% [at 11.6 µM] | activity change, negative = cytotoxicity [7] 5.61% [at 11.6 µM]

CC(=O)O[C@@H]1C[C@@]23C[C@@]24CC[C@H](OC2OC[C@@H](O)[C@H](O)[C@H]2O)C(C)(C)[C@@H]4CC[C@H]3[C@]2(C)CC3OC4(C[C@@H](C)C3[C@@]12C)OCC1(C)OC14 (stereo partly drawn)
inactive: Potency [1] | Potency [2] | Potency [3] | Potency [4] | Potency [5] | Potency [6] | Potency [7]

CC(=O)OC[C@]12[C@H](OC(C)=O)C(=O)[C@@H]3[C@@H](OC(C)=O)[C@@]14O[C@@]3(C)COC(=O)c1cccnc1[C@@H](C)[C@H](C)C(=O)O[C@@H]([C@H](OC(C)=O)[C@@H]2OC(C)=O)[C@]4(C)O
inactive: Potency [1] | Potency [2] | Potency [3] | Potency [4] | Potency [5] | Potency [6] | Potency [7]

C=CC1(C)C=C2C(=O)CC3C(C)(C)CCCC3(C(=O)O)C2(O)CC1 (stereo not drawn)
inactive: Potency [1] | Potency [2] | Potency [3] | Potency [4] | Potency [5] | Potency [6] | Potency [7]

C[C@@H]1CC[C@]2(C)C3(C)CC[C@@]2(OC3=O)[C@@]12C[C@H](c1ccoc1)OC2=O
inactive: Potency [1] | Potency [2] | Potency [3] | Potency [4] | Potency [5] | Potency [6] | Potency [7]

C=C1CCC(OC(C)=O)C2(C)CC3(O)OC(=O)C(C)=C3CC12 (stereo not drawn)
inactive: Potency [1] | Potency [2] | Potency [3] | Potency [4] | Potency [5] | Potency [6] | Potency [7]

C=C1CCC2(OC1)OC1CC3C4CC=C5CC(O)CC(O[C@@H]6OC[C@@H](O)[C@H](O)[C@H]6O)C5(C)C4CCC3(C)C1(O)C2C (stereo partly drawn)
inactive: Potency [1] | Potency [2] | Potency [3] | Potency [4] | Potency [5] | Potency [6] | Potency [7]

CC(C)(O)CNc1nc(Nc2ccnc(C(F)(F)F)c2)nc(-c2cccc(C(F)(F)F)n2)n1
inactive: Potency [1] | Potency [2] | Potency [3] | Potency [4] | Potency [5] | Potency [6] | Potency [7]

CC1(C)CC[C@]2(C(=O)O)CC[C@]3(C)C(=CCC4[C@@]5(C)C[C@@H](O)[C@H](O)C(C)(C)C5CC[C@]43C)[C@@H]2[C@@H]1O (stereo partly drawn)
inactive: Potency [1] | Potency [2] | Potency [3] | Potency [4] | Potency [5] | Potency [6] | Potency [7]

CCn1cc(C2=NOC(C(=O)Nc3c(C)n(C)n(-c4ccccc4)c3=O)C2)c(C)n1 (stereo not drawn)
inactive: Potency [1] | Potency [2] | Potency [3] | Potency [4] | Potency [5] | Potency [6] | Potency [7]

CCOC(=O)c1c(C)nn(-c2cccc([N+](=O)[O-])c2)c1C
inactive: Potency [1] | Potency [2] | Potency [3] | Potency [4] | Potency [5] | Potency [6] | Potency [7]

Cc1[nH]cnc1C1CCN(c2nc3cccc4c3n2CCC4=O)CC1
inactive: Potency [1] | Potency [2] | Potency [3] | Potency [4] | Potency [5] | Potency [6] | Potency [7]

CC1=CC(=O)CC(C)(C)C1CCC(C)OC1OC(COC(=O)c2cc(O)c(O)c(O)c2)C(O)C(O)C1O (stereo not drawn)
inactive: Potency [1] | Potency [2] | Potency [3] | Potency [4] | Potency [5] | Potency [6] | Potency [7]

C=CC1(C)CC(OC(=O)C(=C)C(O)COC(C)=O)C(C(=C)C(=O)OC)C(O)C1C(=C)CO (stereo not drawn)
inactive: Potency [1] | Potency [2] | Potency [3] | Potency [4] | Potency [5] | Potency [6] | Potency [7]
